# Shown are actives, neighbours in structure and some others; about 4.5% of the full set was active somewhere.
# FBA Mtb inh = Mtb FBA enzyme inhibitors, primary screen, biochemical, fluorescence, strain H37Rv | Fructose-bisphosphate aldolase (Mycobacterium tuberculosis (strain ATCC 25618 / H37Rv)), … | purified M. tuberculosis FBA, fluorescence read-out | inhibition, % at 1 µM | actives 2.3% (n = 360,000); in the data active = inhibition above about 27%;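 note: 0% = vehicle and 100% = reference inhibitor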
# Target sequence (P9WQA3 whole entry, looked up): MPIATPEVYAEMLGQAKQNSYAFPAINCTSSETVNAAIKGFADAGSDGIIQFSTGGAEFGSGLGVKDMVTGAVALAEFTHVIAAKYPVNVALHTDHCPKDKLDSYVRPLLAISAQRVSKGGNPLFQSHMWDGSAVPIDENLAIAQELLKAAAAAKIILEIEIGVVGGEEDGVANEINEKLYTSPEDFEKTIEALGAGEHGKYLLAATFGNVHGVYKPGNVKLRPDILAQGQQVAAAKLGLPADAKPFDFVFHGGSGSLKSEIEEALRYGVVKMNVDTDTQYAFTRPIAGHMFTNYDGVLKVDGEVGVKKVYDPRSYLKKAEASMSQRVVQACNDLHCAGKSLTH
# BJeLR lethal = MLPCN primary cell-based screen for lethality selective to Ras in HRASV12 cells. AID 1554, 2009. inhibition, % (concentration not given with the values). actives 0.17% (n = 300,000). BJeLR (HRASV12) viability, CellTiter-Glo ATP luminescence, 48 h; in the data active = inhibition above about 50%; inconclusive = no clear call, values can overlap the other calls
# PfHsp40 rescue = rescue of yeast from PfHsp40 toxicity, primary screen, S. cerevisiae, ATP luminescence. S. cerevisiae expressing PfHsp40, growth rescue. actives 0.68% (n = 340,000). growth rescue, % at 12.5 µM. AID 504582, 2011; in the data active = growth rescue above about 28%, passing the limit was not always enough; inconclusive = no clear call, values can overlap the other calls;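 note: yeast W303a lacking pdr1 and pdr3 grown in galactose medium; growth measured after three days at 30 °C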
# PrPC TRFRET = inhibitors of human cell surface prion protein PrPC, primary screen, cell-based, TR-FRET; actives 0.43% (n = 370,000); inhibition, % at 13.8 µM; Major prion protein (Homo sapiens), P04156; TR-FRET read-out; in the data active = inhibition above about 24%; note: 0% = median of the test wells and 100% = reference compound wells
# PrP UTR inh = inhibition of PrP 5' UTR reporter expression; inhibition, % (test concentration not listed); AID 488862, 2010; cell-based PrP 5' UTR mRNA reporter, plate reader; actives 0.35% (n = 340,000); in the data active = inhibition above about 52%; note: 0 = median of the neutral control wells
# GDH-TPI counter = GDH-TPI coupling enzyme inhibitors, primary screen, artefact control for M. tuberculosis FBA inhibitor project, biochemical, absorbance, full deck; inhibition, % at 4.8 µM; actives 1.2% (n = 360,000); GDH-TPI coupled enzyme counterscreen, NADH absorbance; AID 588335, 2011; in the data active = inhibition above about 30%;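 note: 0% = DMSO wells and 100% = wells lacking the enzyme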
# PrP UTR cherry = prion 5' UTR mRNA inhibition, cherry-pick retest | cell-based prion protein 5' UTR reporter, plate reader | inhibition, % at 2.5 µM | shares compounds with PrP UTR inh | actives 48% (n = 1,100); in the data active = inhibition above about 54%; inconclusive = no clear call, values can overlap the other calls
# Active calls of the source: *; ? = inconclusive; . = no result given.
SMILES,FBA Mtb inh,BJeLR lethal,PfHsp40 rescue,PrPC TRFRET,PrP UTR inh,GDH-TPI counter,PrP UTR cherry
N/C(=N\OC(=O)c1ccc2ccccc2c1)c1ccccn1,-3.0,-3.9,-1.9,-9.8,52.8*,8.7,39.6
C/C(=N\Nc1ccc(Cl)c(C(=O)O)c1)c1cccc2ccccc12,-0.8,-8.5,-0.2,-10.2,-19.2,15.5,.
Cc1cc(C(=O)CN2C(=O)c3ccccc3S2(=O)=O)c(C)n1-c1ccccc1,4.4,-2.0,-0.2,-3.5,56.9,2.6,.
CCCSc1ccc2nc(-c3ccccc3)cn2c1,15.6,32.8,0.2,3.1,60.4*,5.0,75.4*
CN1C/C(=C/c2ccccc2)N2C(=O)C[C@@H](c3ccccc3)N=C12,.,.,.,8.2,.,.,.
COc1cccc(C(=O)O/N=C(\N)c2ccccn2)c1OC,-0.9,0.7,2.9,-5.9,52.2*,-6.3,?
CC(C)(C)c1ccc(C(=O)N2CCCCCC2=O)cc1,0.2,-0.3,1.5,0.7,58.9*,1.3,?
COc1cc(OC)cc(-c2cc3nc(C)c(CCC(=O)O)c(C)n3n2)c1,12.1,.,-0.1,-3.1,54.3*,5.3,57.0*
COc1ccc(S[C@]2(C(=O)N3CCN(C(C)=O)CC3)CC(=O)N(S(=O)(=O)c3ccc(F)cc3)[C@@H]2c2ccc(OC)cc2)cc1,.,.,.,5.4,.,.,.
CC(C)(C)C1C/C(=C/c2ccccn2)C(=O)/C(=C/c2ccccn2)C1 (stereo not given),-6.2,-0.4,-1.6,.,91.6*,2.9,97.0*
CN(C)c1ccc(/C=N/Nc2cccc(C(=O)O)c2)cc1,1.5,-5.9,1.7,-1.8,93.2*,36.8*,92.1*
CC(C)C[C@H](NC1(C(=O)NC2CCCCC2)CCCCC1)C(=O)NCCc1c[nH]c2ccccc12,.,.,.,3.4,.,.,.
CC1=C(C(=O)Nc2ccc(CC(=O)NCc3ccc(OC(C)C)cc3)cc2)SCCO1,-0.7,25.7,-0.8,16.8,71.6*,0.0,86.6*
COc1cccc(OC[C@@H](O)CN2CCC(C(O)(c3ccccc3)c3ccccc3)CC2)c1,.,.,.,-16.6,.,.,.
COc1ccc(OC)c(Nc2c3c(nc4ccccc24)CCC3)c1,-0.9,46.9,-0.9,18.9,73.6*,-1.3,87.1*
OCCCNc1cc(-c2ccnc(Nc3cccc(Cl)c3)n2)ccn1,4.6,25.3,1.5,42.3*,82.2*,8.4,84.3*
CS(=O)(=O)Nc1ccc(Oc2ncccn2)cc1,-2.5,2.8,-1.1,4.9,-27.0,-2.6,.
CC[C@]12c3[nH]c4ccccc4c3CCN1C(=O)C(CC(=O)NCCc1ccccn1)C[C@@H]2C(=O)N1CCN(C(=O)c2ccco2)CC1 (stereo not given in full),-0.1,.,0.9,3.0,66.9*,0.9,-17.9
N/C(=N\OC(=O)c1ccc(Cl)cc1Cl)c1ccccn1,1.7,12.7,-1.8,2.6,79.3*,-0.3,54.7*
CCCCOCCCNC(=O)C[C@H]1C[C@@]2(C(=O)OC)C(=C[C@H](C(C)(C)C)O[C@@H]2C)N(Cc2ccco2)C1=O,.,.,.,13.1,.,.,.
O=C(Nc1ccc(Cl)cc1Cl)O[C@@H]1CC[C@@]23CCCN2C(=O)CCC[C@H]3C1,.,.,.,-1.2,.,.,.
O=[N+]([O-])c1cccc(C=NNc2ccc3ccccc3n2)c1O,-10.6,.,240.9*,-4.5,55.9*,22.4,37.2
O=c1c2ccccc2cnn1CCOc1ccccc1,-0.8,8.1,-1.6,-0.9,70.9*,-1.5,70.5*
C(=N\Nc1nc2ccccc2[nH]1)/c1ccccc1,-0.4,-8.4,-1.5,4.2,55.1*,15.0,-56.2
CC(C)(C)c1ccc(/C=N/Nc2cccc(C(=O)O)c2)cc1,-2.2,-6.9,0.9,-5.2,60.0*,2.1,53.9*
SMILES,FBA Mtb inh,BJeLR lethal,PfHsp40 rescue,PrPC TRFRET,PrP UTR inh,GDH-TPI counter,PrP UTR cherry
COC(=O)Cc1c(O)ccn(Cc2ccc(OC)c(OC)c2)c1=O,2.8,-0.1,-0.9,1.8,63.0*,0.3,-8.1
CCN(CC)S(=O)(=O)c1ccc(C(=O)O)cc1,-1.1,5.9,-3.0,-2.7,80.0*,-0.7,8.4
FCc1nc2nc(Cl)c(Cl)nc2[nH]1,1.6,.,.,3.1,.,23.8,.
Cc1cc(C(=O)NC2CCCN(Cc3ccccc3F)C2)n[nH]1 (stereo not given),0.0,-7.3,0.4,-7.4,-11.3,-5.3,.
CN(Cc1ccccc1)S(=O)(=O)c1cccc(C(=O)OCc2cccc([N+](=O)[O-])c2)c1,.,.,.,3.5,.,.,.
CN1CCCN(C(=O)c2ccc(Br)s2)CC1,-2.0,12.9,-0.3,-7.3,-26.9,2.1,.
CN(C)CCNc1oc(COc2ccc(Cl)cc2Cl)nc1C#N,2.7,-2.4,-1.3,-6.3,.,3.4,.
Cc1ccc(OCC(=O)c2cc(C)n(-c3ccccc3)c2C)c([N+](=O)[O-])n1,-0.5,2.1,0.8,0.3,59.7*,16.0,57.6*
COc1cccc2c1C(=O)c1c(O)c3c(c(O)c1C2=O)CC(O)(C(C)=O)CC3OC1CC(N(C)C)C(O)C(C)O1 (stereo not given),-3.7,.,400.8*,-19.8,87.6*,7.8,90.5*
COC(=O)Nc1ccc(S(=O)(=O)N2CCCCC2C(=O)NCc2ccco2)cc1 (stereo not given),-0.9,7.0,2.3,-3.1,89.2*,5.5,26.7
Cn1c(SCc2ccc(F)cc2Cl)nc2ccccc2c1=O,3.6,.,2.5,0.9,-10.0,-4.8,.
COc1ccc(C(=O)NCCCN2CCOCC2)cc1OC,4.8,0.7,-1.4,-4.6,-20.2,0.0,.
Nc1ncnc2c1ncn2[C@@H]1O[C@H](CNCc2ccc(OCC(=O)Nc3ccccn3)cc2)[C@@H](O)[C@H]1O,-2.8,.,0.0,-3.1,87.1*,3.6,-19.1
COc1cc(C)c(Br)cc1S(=O)(=O)NCCN1CCOCC1,-3.0,-6.2,-1.5,-4.6,-34.1,-1.2,.
O=C(NCc1cccs1)c1cc(-c2ccccc2)nc2ccccc12,-1.4,5.9,0.5,-10.5,-8.1,8.5,.
